Inconclusive results are not listed. A call without a number means that no potency is given here. Values without a mark were called inactive. Active and inactive are the calls of the source. Unless noted, calls come from the whole dose curve; as a rule, active = well fitted cell-killing curve with a large enough effect in the repeat runs; inconclusive = weak or mixed curves, or effect the other way; inactive = no such curve, though single readings can be large or run the other way.
Molecular target: Bile acid receptor (Homo sapiens) (UniProt Q96RI1)
Sequence (Q96RI1 whole entry, looked up): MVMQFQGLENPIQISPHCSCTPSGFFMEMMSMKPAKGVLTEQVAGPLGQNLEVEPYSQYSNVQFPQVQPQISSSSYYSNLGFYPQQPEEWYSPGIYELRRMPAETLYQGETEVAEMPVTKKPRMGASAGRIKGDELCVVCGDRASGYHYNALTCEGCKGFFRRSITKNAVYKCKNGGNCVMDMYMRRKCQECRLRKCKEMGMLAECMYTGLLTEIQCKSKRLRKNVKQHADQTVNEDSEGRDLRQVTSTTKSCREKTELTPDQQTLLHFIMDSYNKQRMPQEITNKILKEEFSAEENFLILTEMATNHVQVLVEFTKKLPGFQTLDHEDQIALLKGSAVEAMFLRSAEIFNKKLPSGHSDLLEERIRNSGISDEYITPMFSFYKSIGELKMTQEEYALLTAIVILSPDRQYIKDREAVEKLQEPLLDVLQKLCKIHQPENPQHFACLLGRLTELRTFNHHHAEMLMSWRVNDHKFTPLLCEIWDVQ
Test: qHTS assay to identify small molecule antagonists of the farnesoid-X-receptor (FXR) signaling pathway (AID 743217; active = well fitted inhibition curve with a large enough effect in the signal ratio in the repeat runs, not every such curve was filed as active; the % refers to the signal ratio)
Conditions: HEK293T FXR-UAS-bla, beta-lactamase ratio, CDCA-stimulated, 16 h; series mostly up to 62.6 µM
How it was run: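 Quantitative HTS, beta-lactamase reporter format: FXR-UAS-bla HEK 293T cells co-treated 16 h at 37 °C with compounds and 50 uM final chenodeoxycholic acid, then read by B/G FRET fluorescence.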

| SMILES | Potency |
| --- | --- |
| O[C@@H]([C@H](O)[C@H](O)CBr)[C@H](O)CBr | inactive |
| CCCCCCCC | inactive |
| Cl[Si](Cl)(c1ccccc1)c1ccccc1 | inactive |
| OCC(F)(F)F | inactive |
| Cc1ccc(C)cc1 | inactive |
| CCCNCCC | inactive |
| O=C(Oc1ccccc1)Oc1ccccc1 | inactive |
| COc1cc2nc(N3CCN(C(=O)c4ccco4)CC3)nc(N)c2cc1OC | inactive |
| CC(CO)Oc1ccccc1 (stereo not drawn) | inactive |
| CN(C)[C@@H](CCOc1cccc2ccccc12)c1ccccc1 | inactive |
| FC(F)(F)c1cccc(Cl)c1 | inactive |
| CCCC[P+](C)(CCCC)CCCC | inactive |

Test system: not listed separately
Test: qHTS assay to identify small molecule agonists of the farnesoid-X-receptor (FXR) signaling pathway - cell viability counter screen (AID 743218); note: nearly all actives have a fitted effect of over 45% in size; note: potency is the fitted concentration of half-maximal effect
Conditions: FXR-bla HEK293T viability, CellTiter-Glo luminescence, 16 h; series mostly up to 62.6 µM
How it was run: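 Same-well cytotoxicity check on FXR-UAS-bla HEK 293T cells: 5 h attachment, 16 h compound at 37 C, CellTiter-Glo luminescence read at room temperature after 30 min.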

| SMILES | Potency | viability change, negative = cytotoxic |
| --- | --- | --- |
| COc1ccc(NC(=O)CC(C)=O)cc1 | inactive | – |
| Cc1cccc(C)c1NC(=O)c1ccc(N)cc1 | inactive | – |
| O[C@@H]([C@H](O)[C@H](O)CBr)[C@H](O)CBr | inactive | – |
| Cl[Si](Cl)(c1ccccc1)c1ccccc1 | inactive | – |
| OCC(F)(F)F | inactive | – |
| C=CCCC(=O)/C=C/C1C(C)=CCCC1(C)C (stereo not drawn) | inactive | – |
| C[C@H]1NCc2cc(-c3ccc4c(=O)c(C(=O)O)cn(C5CC5)c4c3OC(F)F)ccc21 | inactive | – |
| CCOC(=O)c1ccc(C2CCC(NC[C@H](O)COc3ccc(O)c(NS(C)(=O)=O)c3)CC2)cc1 (stereo partly drawn) | 35.9 µM (active) | – |
| Cc1ccc(C)cc1 | inactive | – |
| Clc1sc(Cl)c(Cl)c1Cl | inactive | – |
| O=c1c(O)c(-c2ccc(O)cc2O)oc2cc(O)cc(O)c12 | inactive | – |
| COc1cc2nc(N3CCN(C(=O)c4ccco4)CC3)nc(N)c2cc1OC | inactive | – |
| CC(CO)Oc1ccccc1 (stereo not drawn) | inactive | – |
| OC[C@@H](O)[C@@H](O)CO | inactive | – |
| COc1cc(C)ccc1O | inactive | – |
| Cc1ccc(-c2ccccc2)cc1 | inactive | – |
| COc1ccc(-c2coc3cc(O)ccc3c2=O)cc1 | inactive | – |
| CC(C)(C)CC(C)(C)c1ccc(Nc2ccc(C(C)(C)CC(C)(C)C)cc2)cc1 | – | -9.89% [at 5.95 µM] |
| O=S(=O)(O)c1ccc(N=Nc2c(O)ccc3ccccc23)cc1 | 38.9 µM (active) | – |
| C=CC(C)(CCC=C(C)C)OC=O (stereo not drawn) | inactive | – |
| CCCCCCCCCCOC(=O)c1ccccc1C(=O)OCCCCCCCC | inactive | – |
| CCCC(=O)OCCc1ccccc1 | inactive | – |
| CCCCCCCC/C=C\CCCCCCCCN | inactive | – |
| C#CC1(O)CC[C@H]2[C@@H]3CCC4=CCCC[C@@H]4[C@H]3CC[C@@]21C (stereo partly drawn) | 23.7 µM (active) | – |
| Cc1c(F)c(N2CCNC(C)C2)cc2c1c(=O)c(C(=O)O)cn2C1CC1 (stereo not drawn) | inactive | – |
| O=C(O)c1cccc(C(F)(F)F)c1 | inactive | – |
